IL-1B inflam inh: inflammasome signaling inhibition, IL-1 beta readout. THP-1 LPS/ATP IL-1B secretion, AlphaLISA, 16 h; active compounds read low. activity change, % at 57.5 µM. 360,000 compounds, 4.7% hits. AID 743279; in the data active = activity change below about -50%; inconclusive = mostly about -30% to -49%
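THP-1 cells pretreated 1 hr with compounds (up to 57.5 uM final), then stimulated with LPS (250 ng/mL final) plus ATP (1.25 mM final); secreted IL-1B measured by AlphaLISA after 16 hr, decreased signal indicating inhibition.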
TDP1 cell noCPT: qHTS for Inhibitors of human tyrosyl-DNA phosphodiesterase 1 (TDP1): qHTS in cells in absence of CPT; DT40 Tdp1-/- hTDP1 cells, no CPT, ATP luminescence, 48 h; Potency, µM (doses to about 46.2 µM), usual class: inhibitors; 420,000 compounds, 15% hits; AID 686978, 2013; also: nearly all actives have a fitted effect of over 55% in size
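Readout: luminescence from CellTiter-Glo after 30 min in the dark at RT. Cells: DT40 Tdp1-/- with stable hTDP1, 400/well. Exposure: compounds alone, ≥48 hr, 37 °C.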
MCF10A rerep: induces DNA re-replication in MCF 10a normal breast cells; MCF 10A DNA re-replication, Hoechst nuclear intensity, 48 h; Potency, µM (top dose mostly 46.1 µM), actives largely listed as activators; 350,000 compounds, 2.9% hits; AID 624296; also: nearly all actives have a fitted effect of over 50% in size
TDP1 cell CPT: DT40-hTDP1 cell growth loss with CPT. chicken DT40 Tdp1-/-;hTDP1 cells + 20 nM CPT, ATP luminescence, 48 h. Potency, µM (top dose mostly 46.2 µM), actives largely listed as inhibitors. 420,000 compounds, 12% hits. AID 686979; also: nearly all actives have a fitted effect of over 55% in size
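Cell growth measured by CellTiter-Glo luminescence after a minimum 48 h, 37 C compound exposure with 20 nM CPT in Tdp1-knockout DT40 cells stably expressing hTDP1, seeded 400/well; qHTS titration format.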
SW480 rerep: induces DNA re-replication in SW480 colon adenocarcinoma cells. SW480 DNA re-replication, Hoechst DNA content imaging, 48 h. Potency, µM (highest dose often 46.1 µM), hits mostly activators. 340,000 compounds, 1.8% hits. AID 624297; also: nearly all actives have a fitted effect of over 55% in size
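Cells (250 per well) received 23 nL compound or DMSO by pin tool and were kept 48 hr at 37 C, 5% CO2. Nuclei were then stained with Hoechst for 40 min and scanned for DNA content.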
BCR signal inh: chronic active BCR signaling inhibition | 340,000 compounds, 0.05% hits | Potency, µM (doses to about 46.1 µM), actives largely listed as inhibitors | AID 493014 | ABC-DLBCL IkBa-CBG/CBR reporter, luminescence ratio, 4 h; active = well fitted inhibition curve with a large enough effect in the signal ratio, with a control signal flat, not every such curve was filed as active; inconclusive = small, poorly fitted or top-dose-only effect, or effect the other way, or a change in a side signal; the % refers to the signal ratio
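TMD8 human ABC-DLBCL cells with doxycycline-inducible IκBα–green luciferase fusion and unfused red luciferase, in 0.5% FBS medium; compounds up to 46 uM, 4 h at 37C. Green/red luminescence ratio, filter-overlap corrected, fitted to concentration-response curves.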
Each line names hits and unclear results; the compound was inactive in the other large screens; ! = not active in a repeat. Compounds with a hit are over-represented: about 19% of the library has one in this group of screens. Unless noted, calls follow the shape of the dose curve; as a rule, active = well fitted curve in the direction sought with a large enough effect; inconclusive = small, poorly fitted or top-dose-only effect, or another doubt; inactive = no such curve, though single readings can be large; an effect the other way counts as inactive or inconclusive.

CCN1CCN(c2nc(Nc3cccc(C)c3)nc(N)c2[N+](=O)[O-])CC1	IL-1B inflam inh inconclusive, TDP1 cell noCPT 18.4µM, TDP1 cell CPT inconclusive, BCR signal inh inconclusive
CCN(CC)S(=O)(=O)c1cc(C(=O)N2CCc3ccccc32)ccc1Cl	TDP1 cell noCPT 9.2µM, TDP1 cell CPT inconclusive
CCOC(=O)c1sc(N(Cc2ccccc2)C(=O)CSc2ncn[nH]2)nc1C	IL-1B inflam inh -52, TDP1 cell noCPT inconclusive, MCF10A rerep inconclusive, TDP1 cell CPT inconclusive, BCR signal inh inconclusive
O=C(COc1ccccc1[N+](=O)[O-])N1CCN(c2ccccn2)CC1	BCR signal inh inconclusive
S=C(c1ccc2c(c1)OCO2)N1CCN(c2cccc(Cl)c2)CC1	TDP1 cell noCPT 4.1µM, MCF10A rerep 1.5µM, TDP1 cell CPT 3.7µM, SW480 rerep 5.2µM (no result: BCR signal inh)
Cc1nc(N2C(=O)c3oc4ccccc4c(=O)c3C2c2cccc(OCCC(C)C)c2)sc1C (centres undefined)	none (no result: IL-1B inflam inh, MCF10A rerep, SW480 rerep, BCR signal inh)
COc1ccc(-c2nc(CN3CCN(c4cc(C)nc(C)c4)CC3)c(C)o2)c2ccccc12	IL-1B inflam inh -105, TDP1 cell noCPT inconclusive, MCF10A rerep 16µM, SW480 rerep inconclusive
Cc1ccc(-c2nc3cc(Cl)ccc3o2)cc1NC(=O)COc1ccc(F)cc1	none (no result: IL-1B inflam inh, MCF10A rerep, SW480 rerep, BCR signal inh)
CC(Oc1ccccc1)C(=O)Nc1nc(-c2ccccn2)cs1 (centres undefined)	IL-1B inflam inh -103, TDP1 cell noCPT 3.3µM, MCF10A rerep inconclusive, TDP1 cell CPT 3.7µM, BCR signal inh inconclusive
NS(=O)(=O)c1ccc(Sc2ccc3ccccc3c2)nc1	IL-1B inflam inh -88, TDP1 cell noCPT inconclusive, TDP1 cell CPT inconclusive, BCR signal inh inconclusive
O=c1[nH]c2c(c3c1CCCC3)CCCC2	MCF10A rerep inconclusive, TDP1 cell CPT 20.6µM, SW480 rerep inconclusive, BCR signal inh inconclusive
O=C(CN1C(=O)NC2(CCCCC2)C1=O)Nc1ccc(Cl)cc1	TDP1 cell noCPT inconclusive
COc1cc(C(=O)N2CCc3c([nH]c4ccccc34)C2c2ccc(C)cc2)cc(OC)c1OC (centres undefined)	TDP1 cell noCPT inconclusive, TDP1 cell CPT 16.4µM (no result: IL-1B inflam inh, MCF10A rerep, SW480 rerep, BCR signal inh)
Cc1ccc(N=Nc2c(=O)[nH]n3c(C)cc(C)nc23)cc1	none
NS(=O)(=O)c1ccc(CCNCc2ccccc2OCc2ccc(Cl)cc2)cc1	IL-1B inflam inh -80.5, TDP1 cell noCPT inconclusive, MCF10A rerep inconclusive, TDP1 cell CPT 23.1µM, BCR signal inh inconclusive
O=S(=O)(Nc1ccccc1Br)c1cccc2cccnc12	none (no result: MCF10A rerep, SW480 rerep, BCR signal inh)
Cc1nn(-c2ccccc2)c(-n2cccc2)c1C(=O)N1CCN(c2ccccc2)CC1	TDP1 cell noCPT 23.1µM, TDP1 cell CPT inconclusive (no result: IL-1B inflam inh, MCF10A rerep, SW480 rerep, BCR signal inh)
CCCCNC(=S)NNC(=O)c1cc(-c2ccncc2)nc2ccccc12	none
CCN1CCN(c2cc(C)c3cc(NC(=O)CCC(=O)N4CCN(c5ccccc5OC)CC4)ccc3n2)CC1	IL-1B inflam inh inconclusive, TDP1 cell noCPT inconclusive, MCF10A rerep inconclusive, SW480 rerep inconclusive
Cc1cc(C)cc(N(C(=O)c2snc(C(N)=O)c2N)C(C(=O)NCC2CCCO2)c2ccc(C)o2)c1 (centres undefined)	IL-1B inflam inh -51, TDP1 cell noCPT 21µM, MCF10A rerep inconclusive, TDP1 cell CPT inconclusive, SW480 rerep inconclusive
Cc1ccc(OCCOc2ccc(Cl)cc2Cl)c([N+](=O)[O-])n1	TDP1 cell noCPT 16µM, MCF10A rerep inconclusive, TDP1 cell CPT inconclusive
COc1cccc(CNC(=O)c2ccc(N3CCOCC3)c([N+](=O)[O-])c2)c1	none
Cc1ccc(S(=O)(=O)c2nnn3c2nc(NC2CCN(Cc4ccccc4)CC2)c2ccccc23)cc1C	TDP1 cell noCPT 5.8µM, TDP1 cell CPT 12µM
COc1ccccc1NC(=O)/C(=C/c1cccc([N+](=O)[O-])c1)c1ccccc1	TDP1 cell noCPT 9.2µM, MCF10A rerep inconclusive, TDP1 cell CPT 13µM
O=C(c1ccccc1)c1c[nH]c(C(=O)NNc2ccccc2)c1	IL-1B inflam inh inconclusive, MCF10A rerep inconclusive, BCR signal inh inconclusive
CCS(=O)(=O)Nc1ccc2c(c1)N(C(C)=O)c1ccccc1CC2	BCR signal inh inconclusive
COCc1ccc2oc(C(=O)O)cc2c1	TDP1 cell noCPT 23µM, MCF10A rerep inconclusive, TDP1 cell CPT 12µM
NS(=O)(=O)c1ccc(NC(=O)/C=C/c2ccc(S(=O)(=O)NCc3ccco3)cc2)cc1	IL-1B inflam inh -52, TDP1 cell noCPT inconclusive
Cc1ccc(-c2cnc3n2CCCCC3)cc1	TDP1 cell noCPT 26µM, TDP1 cell CPT inconclusive
COc1ccc(OC)c(CNC(=O)c2cc3cc4ccc(OC)cc4nc3o2)c1	none (no result: IL-1B inflam inh, MCF10A rerep, SW480 rerep, BCR signal inh)
CCOc1ccccc1N(C)C(=O)C1CCN(S(=O)(=O)c2cccc3nonc23)CC1	TDP1 cell noCPT 13µM, TDP1 cell CPT inconclusive
CC1(C)Cc2c(c(N3CCOCC3)nc3sc(C(=O)Nc4cccc(Cl)c4)c(N)c23)CO1	TDP1 cell noCPT inconclusive, MCF10A rerep inconclusive, TDP1 cell CPT 18µM, SW480 rerep inconclusive
Cc1ccc(S(=O)(=O)N2CCN(C(=O)C(C)Cn3cncn3)CC2)cc1 (centres undefined)	none
NS(=O)(=O)c1ccc(SCc2ccccc2)nc1	IL-1B inflam inh inconclusive, TDP1 cell noCPT inconclusive (no result: BCR signal inh)
CC(C)(C)C(=O)OCOC(=O)C1N2C(=O)CC2S(=O)(=O)C1(C)C (centres undefined)	none (no result: IL-1B inflam inh, MCF10A rerep, SW480 rerep, BCR signal inh)
O=C(N/N=C/c1cc([N+](=O)[O-])ccc1O)C12CC3CC(CC(C3)C1)C2	TDP1 cell noCPT 23.1µM, MCF10A rerep 7.31µM, TDP1 cell CPT inconclusive, SW480 rerep inconclusive
CCCc1cc(=O)oc2cc(OCC(=O)NC3CCN(Cc4ccccc4)CC3)ccc12	SW480 rerep inconclusive, BCR signal inh inconclusive
CCC1CN(C(=O)N2CCC(C(=O)NCc3cccc(C)c3)CC2)c2ccccc2O1 (centres undefined)	TDP1 cell noCPT 21µM, TDP1 cell CPT 16µM (no result: IL-1B inflam inh, MCF10A rerep, SW480 rerep, BCR signal inh)
Cc1ccc(CN2CCN(Cc3cccc4nccnc34)CC2CCO)cc1 (centres undefined)	TDP1 cell CPT inconclusive
Cc1cccc(-c2cc3nc4c(c(N5CCOCC5)n3n2)CCCC4)c1	TDP1 cell noCPT 23µM, TDP1 cell CPT 18µM
CCCCCCCCCCCNC(=O)c1ccoc1C	TDP1 cell noCPT 18.4µM, MCF10A rerep 25.9µM, TDP1 cell CPT 20.6µM
CSc1ncc(Cl)c(C(=O)C(C#N)c2nc3c(C)cc(C)cc3c(=O)[nH]2)n1 (centres undefined)	TDP1 cell noCPT 26µM, TDP1 cell CPT inconclusive
CC(=O)Nc1ccc(-c2ccnc3c2CC(C(=O)NCCC(F)(F)F)O3)cc1 (centres undefined)	TDP1 cell noCPT 15µM, TDP1 cell CPT 13µM (no result: MCF10A rerep, SW480 rerep, BCR signal inh)

Source: PubChem
